# In the supplement of paper PMC8728848:
# Only a selection was taken, and the strongest signals are over-represented in it overall.
# Tests used:
# Test in all cases: glycan array binding signal (z-score within array); higher = stronger binding
# Conditions in all cases: glycan notation: IUPAC condensed, linker removed
# Glc(a1-6)Glc(a1-6)Glc = biological target: Glc(a1-6)Glc(a1-6)Glc
# Summary of the method: (§1)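 The Consortium for Functional Glycomics database supplied 3228 glycan arrays, of which those lacking an available protein sequence were dropped. The binding signal, a within-array Z-score, was averaged across arrays of the same protein sequence and across linkers. Negative scores can be read as non-binding.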
# [1] = biological target: GlcNAc(b1-2)Gal(b1-3)GalNAc
# Summary of the method: as §1
# [2] = biological target: GlcNAc(b1-2)[GlcNAc(b1-4)]Man(a1-3)[GlcNAc(b1-2)Man(a1-6)]Man(b1-4)GlcNAc(b1-4)GlcNAc
# Summary of the method: as §1
# [3] = biological target: GlcNAc(b1-3)Gal(b1-4)GlcNAc(b1-3)Gal(b1-4)GlcNAc(b1-3)Gal(b1-4)GlcNAc(b1-3)Gal(b1-4)GlcNAc(b1-2)Man(a1-3)[GlcNAc(b1-3)Gal(b1-4)GlcNAc(b1-3)Gal(b1-4)GlcNAc(b1-3)Gal(b1-4)GlcNAc(b1-3)Gal(b1-4)GlcNAc(b1-2)Man(a1-6)]Man(b1-4)GlcNAc(b1-4)[Fuc(a1-6)]GlcNAc
# Summary of the method: as §1
# [4] = biological target: GlcNAc(b1-3)Gal(b1-4)GlcNAc(b1-3)Gal(b1-4)GlcNAc(b1-3)GalNAc
# Summary of the method: as §1
# [5] = biological target: GlcNAc(b1-3)[GlcNAc(b1-6)]GalNAc
# Summary of the method: as §1
# [6] = biological target: GlcNAc(b1-4)GlcNAc(b1-4)GlcNAc(b1-4)GlcNAc(b1-4)GlcNAc(b1-4)GlcNAc
# Summary of the method: as §1
# Kdn(a2-6)Gal(b1-4)GlcNAc = biological target: Kdn(a2-6)Gal(b1-4)GlcNAc
# Summary of the method: as §1
# [7] = biological target: Man(a1-2)Man(a1-2)Man(a1-3)Man
# Summary of the method: as §1
# [8] = biological target: Man(a1-2)Man(a1-3)[Man(a1-2)Man(a1-6)]Man
# Summary of the method: as §1
# [9] = biological target: Man(a1-3)[Man(a1-6)]Man(a1-6)[Man(a1-3)]Man(b1-4)GlcNAc(b1-4)GlcNAc
# Summary of the method: as §1
# MurNAc(b1-4)GlcNAc = biological target: MurNAc(b1-4)GlcNAc
# Summary of the method: as §1
# [10] = biological target: Neu5Ac(a2-3)Gal(b1-4)GlcNAc(b1-2)Man(a1-3)[GlcNAc(b1-4)][Neu5Ac(a2-3)Gal(b1-4)GlcNAc(b1-2)Man(a1-6)]Man(b1-4)GlcNAc(b1-4)GlcNAc
# Summary of the method: as §1
# [11] = biological target: Neu5Ac(a2-3)Gal(b1-4)GlcNAc(b1-3)Gal(b1-4)GlcNAc
# Summary of the method: as §1
# [12] = biological target: Neu5Ac(a2-3)Gal(b1-4)GlcNAc(b1-3)Gal(b1-4)GlcNAc(b1-3)[Neu5Ac(a2-3)Gal(b1-4)GlcNAc(b1-3)Gal(b1-4)GlcNAc(b1-6)]GalNAc
# Summary of the method: as §1
# [13] = biological target: Neu5Ac(a2-3)Gal(b1-4)GlcNAc(b1-3)[Neu5Ac(a2-3)Gal(b1-4)GlcNAc(b1-6)]GalNAc
# Summary of the method: as §1
# [14] = biological target: Neu5Ac(a2-3)Gal(b1-4)[Fuc(a1-3)]GlcNAc(b1-3)GalNAc
# Summary of the method: as §1
# [15] = biological target: Neu5Ac(a2-6)Gal(b1-4)GlcNAc(b1-2)Man(a1-3)Man(b1-4)GlcNAc(b1-4)GlcNAc
# Summary of the method: as §1
# [16] = biological target: Neu5Ac(a2-6)Gal(b1-4)GlcNAc(b1-2)Man(a1-3)[Gal(b1-4)GlcNAc(b1-2)Man(a1-6)]Man(b1-4)GlcNAc(b1-4)GlcNAc
# Summary of the method: as §1
# [17] = biological target: Neu5Ac(a2-6)Gal(b1-4)GlcNAc(b1-2)[Neu5Ac(a2-6)Gal(b1-4)GlcNAc(b1-4)]Man(a1-3)[GlcNAc(b1-4)][Neu5Ac(a2-6)Gal(b1-4)GlcNAc(b1-2)[Neu5Ac(a2-6)Gal(b1-4)GlcNAc(b1-6)]Man(a1-6)]Man(b1-4)GlcNAc(b1-4)GlcNAc
# Summary of the method: as §1
# [18] = biological target: Neu5Ac(a2-6)Gal(b1-4)GlcNAc(b1-2)[Neu5Ac(a2-6)Gal(b1-4)GlcNAc(b1-6)]Man(a1-6)[Neu5Ac(a2-6)Gal(b1-4)GlcNAc(b1-2)Man(a1-3)][GlcNAc(b1-4)]Man(b1-4)GlcNAc(b1-4)GlcNAc
# Summary of the method: as §1
# [19] = biological target: Neu5Ac(a2-6)Gal(b1-4)GlcNAc(b1-3)Gal(b1-4)GlcNAc
# Summary of the method: as §1
# [20] = biological target: Neu5Ac(a2-6)Gal(b1-4)GlcNAc(b1-3)Gal(b1-4)GlcNAc(b1-3)[Neu5Ac(a2-6)Gal(b1-4)GlcNAc(b1-3)Gal(b1-4)GlcNAc(b1-6)]GalNAc
# Summary of the method: as §1
# [21] = biological target: Neu5Ac(a2-6)Gal(b1-4)GlcNAc(b1-6)[Gal(b1-3)GlcNAc(b1-3)]Gal(b1-4)Glc
# Summary of the method: as §1
# [22] = biological target: Neu5Ac(a2-8)Neu5Ac(a2-8)Neu5Ac
# Summary of the method: as §1
# [23] = biological target: Neu5Gc(a2-8)Neu5Gc(a2-6)Gal(b1-4)GlcNAc
# Summary of the method: as §1
binder,measurement,setting,value
"EfCBM33A (Enterococcus faecalis), Q838S1 (protein) MKKSLLTIVLAFSFVLGGAALAPTVSEAHGYVASPGSRAFFGSSAGGNLNTNVGRAQWEPQSIEAPKNTFITGKLASAGVSGFEPLDEQTATRWHKTNITTGPLDITWNLTAQHRTASWDYYITKNGWNPNQPLDIKNFDKIASIDGKQEVPNKVVKQTINIPTDRKGYHVIYAVWGIGDTVNAFYQAIDVNIQ",glycan array binding signal (z-score),Glc(a1-6)Glc(a1-6)Glc,0.821
same,glycan array binding signal (z-score),[1],-0.504
same,glycan array binding signal (z-score),[2],0.123
same,glycan array binding signal (z-score),[3],4.24
same,glycan array binding signal (z-score),[4],0.242
same,glycan array binding signal (z-score),[5],-0.941
same,glycan array binding signal (z-score),[6],0.083
same,glycan array binding signal (z-score),Kdn(a2-6)Gal(b1-4)GlcNAc,0.328
same,glycan array binding signal (z-score),[7],-0.162
same,glycan array binding signal (z-score),[8],0.783
same,glycan array binding signal (z-score),[9],0.455
same,glycan array binding signal (z-score),MurNAc(b1-4)GlcNAc,0.631
same,glycan array binding signal (z-score),[10],0.122
same,glycan array binding signal (z-score),[11],-0.177
same,glycan array binding signal (z-score),[12],7.32
same,glycan array binding signal (z-score),[13],3.14
same,glycan array binding signal (z-score),[14],2.79
same,glycan array binding signal (z-score),[15],2.04
same,glycan array binding signal (z-score),[16],0.519
same,glycan array binding signal (z-score),[17],2.16
same,glycan array binding signal (z-score),[18],0.103
same,glycan array binding signal (z-score),[19],2.76
same,glycan array binding signal (z-score),[20],0.687
same,glycan array binding signal (z-score),[21],-0.451
same,glycan array binding signal (z-score),[22],0.016
same,glycan array binding signal (z-score),[23],-0.736
